Compounds without any hit were thinned out: in the full panel of roughly 79,000, 15% have a hit. A number with no mark means an inactive call. The source made the active and inactive calls. No stated cut-off is given here; in the data, active means growth inhibition above about 70%; inactive means the rest.
Experiments:
[1] = NCI Yeast Anticancer Drug Screen. Data for the rad50 strain (AID 155);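 further: 0% = growth of vehicle-only cultures of the same strain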; details: S. cerevisiae rad50 strain growth inhibition; at 50.0 µM; hits give high values
Outline: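 Genetically altered yeast (DNA repair pathway); compound treatment; growth inhibition vs vehicle ctrl.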

[2] = NCI Yeast Anticancer Drug Screen. Data for the mec2-1 strain (AID 157); details: S. cerevisiae mec2-1 strain, at 50.0 µM, hits give high values
Outline: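 Each compound was tested on mec2-1 yeast, a strain altered in DNA damage repair or cell cycle control. Growth inhibition is reported relative to vehicle.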

[3] = NCI Yeast Anticancer Drug Screen. Data for the sgs1 mgt1 strain (AID 161);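 further: 0% = growth of cultures given vehicle only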; details: S. cerevisiae sgs1 mgt1 strain, at 50.0 µM, hits give high values
Outline: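 Test agents were incubated with a DNA-repair-mutant yeast strain. Growth was then read and compared against vehicle-treated controls.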

[4] = NCI Yeast Anticancer Drug Screen. Data for the cln2 rad14 strain (AID 165);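 further: 0% = growth equal to vehicle treated cultures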; details: S. cerevisiae cln2 rad14 strain, at 50.0 µM, hits give high values
Outline: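 Test compounds were added to cln2 rad14 yeast cultures; inhibition of growth was then determined by comparison with vehicle treatment.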

[5] = NCI Yeast Anticancer Drug Screen. Data for the bub3 strain (AID 167); details: S. cerevisiae bub3 mutant strain, at 50.0 µM, hits give high values
Outline: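 Yeast carrying a defined mutation is treated with each compound, and growth is compared with that of vehicle-exposed cells to give inhibition.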

[6] = NCI Yeast Anticancer Drug Screen. Data for the mlh1 rad18 strain (AID 175); details: S. cerevisiae mlh1 rad18 strain growth inhibition; at 50.0 µM; hits give high values
Outline: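 Inhibition values reflect reduced growth of mutant yeast versus vehicle-treated controls following compound exposure; the mutations affect DNA damage repair.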

Row | SMILES | growth inhibition [1] [%] | growth inhibition [2] [%] | growth inhibition [3] | growth inhibition [4] [%] | growth inhibition [5] [%] | growth inhibition [6]
1 | COC(=O)NC1CCCCC1 | -2.5 | -13.8 | -4.6% | 20.6 | -8.2 | -6.35%
2 | COC(=O)/C=C1\C(=O)N(C(C)=O)c2ccccc21 | 12.3 | 16.1 | 72.2% (active) | 40.1 | 50.6 | 76.4% (active)
3 | O=C(CC(=O)C(=O)CC(=O)OCc1ccccc1)OCc1ccccc1 | 15 | -19.9 | -0.3% | 11.9 | -21.3 | 2.55%
4 | CCCCCCCC(CCCCCCC)(C(=O)OCC)C(=O)OCC | 7.1 | -1.65 | 9.1% | -37.5 | 0.25 | 0.9%
5 | COc1ccccc1NC(=O)CC(=O)N1N=C(N(c2ccccc2)c2ccccc2)CC1c1ccccc1 (stereo unspecified) | 6.75 | -1.1 | -7.15% | 9.8 | 9.6 | 23.1%
6 | C[Si](C)(C)OC=C1CCCCC1 | 12.1 | -3.95 | -3.55% | -29.2 | -21.4 | 9.7%
7 | CSc1nc2c(c(=O)[nH]1)N=C(c1ccccc1)CC(c1ccccc1)N2 (stereo unspecified) | 7.45 | 14.7 | 17.8% | -0.55 | 22.6 | -5.85%
8 | O=C(NC(=O)c1ccccc1O)c1ccccc1 | -4.6 | 5.45 | -15.4% | -0.35 | -19.5 | -11.2%
9 | CCc1c(O)c2c(c(O)c1C(C)=O)C(=O)c1c(cc(O)c(C(=O)O)c1C(=O)O)C2=O | -3.15 | 9.8 | 24.2% | 10.2 | 20.3 | 12.8%
10 | CNc1ccccc1C | 37.6 | -15.4 | -8.1% | -82.1 | 18.9 | 23%
11 | CCOC(=O)NC(=O)c1cn(CCSCCOC(=O)NCCCCCCNC(=O)OCCSCCn2cc(C(=O)NC(=O)OCC)c(=O)[nH]c2=O)c(=O)[nH]c1=O | 28.7 | 20.6 | 11.9% | 12.9 | -51.2 | 23.2%
12 | COc1ccc2[nH]c(=O)oc(=O)c2c1 | 1 | 1.25 | -7.5% | -33.9 | -16.4 | -2.8%
13 | Oc1cccc(N2CCN(c3cccc(O)c3)CC2)c1 | 2.45 | -26.9 | 3.7% | 9.15 | 5.85 | -15%
14 | CC1CCC(OC(=O)CC#N)CC1 (stereo unspecified) | -2.15 | -7.2 | -2.3% | 3.45 | 2.35 | -6.15%
15 | CC(=O)Oc1ccc(C(C)(C)C)cc1 | 10.7 | -7.25 | 1.55% | -11.7 | -4.1 | 5.15%
16 | CCCCCCNC(C)=O | 13.6 | 5.7 | 11.9% | 5.7 | -5.5 | -0.55%
17 | CC(OP(=O)(O)O)C(N)C(=O)O (stereo unspecified) | 0.4 | -34 | -44.9% | -39.1 | -19.9 | -5.2%
18 | COc1cccc(C(=O)O)c1Cc1cccc2ccccc12 | 1.25 | -6.7 | 10.3% | 27.2 | -0.4 | 25.1%
19 | O=C(Oc1ccccc1Cl)C1=C(C(=O)Oc2ccccc2Cl)CCC1 | 51.4 | -1.2 | 45.5% | -1.45 | 4.55 | 9.75%
20 | CSc1nc(=O)n(CCC#N)nc1SC | 32.6 | 21.9 | 34.9% | -7.65 | 4.25 | 12.2%
21 | CC1C(C)(C)P(=O)(OCCOP2(=O)C(C)(C)C(C)C2(C)C)C1(C)C (stereo unspecified) | 35 | -0.85 | 22.2% | -9.6 | 3.75 | 7.25%

Row | SMILES | growth inhibition [1] [%] | growth inhibition [2] [%] | growth inhibition [3] | growth inhibition [4] [%] | growth inhibition [5] [%] | growth inhibition [6]
22 | O=c1n(-c2ccccc2)c(=O)n2c(=O)n(-c3ccccc3)c(=O)n12 | -23.4 | -1.55 | -10.7% | -44.9 | -9 | 1.15%
23 | O=S1(=O)CCCC1C(O)c1ccccc1 (stereo unspecified) | 13.8 | -5.75 | -8.85% | -60.2 | 1.55 | -15.1%
24 | c1ccc(C2=Nc3ccccc3-c3ccccc3N2)cc1 | -2.95 | -1.35 | -6.05% | -28.4 | -4.75 | -8.05%
25 | Cc1ccc(C(C)C)c(OC(=O)NCCCCCCNC(=O)Oc2cc(C)ccc2C(C)C)c1 | -11 | -4.2 | 10.7% | 11.1 | -7.2 | 9.05%
26 | CCCCCCCCCCCCCCCCOCC(CCl)OP(=O)(O)OP(=O)(O)OCC1OC(n2ccc(N)nc2=O)C(O)C1O (stereo unspecified) | -33.3 | -38.9 | 15.1% | -35 | -37.4 | -95.4%
27 | C#CCSC(=N)N | 5.4 | -6.9 | 8.9% | 5.2 | 8.8 | 5.75%
28 | CCCCNC(C(=O)c1ccccc1)c1ccccc1 (stereo unspecified) | 4.85 | 17.1 | 0.45% | -16.6 | 13.9 | 26.4%
29 | O=C(NI1OC(=O)c2ccccc21)c1ccc(Cl)cc1 | -9 | 6.05 | -38% | -17.5 | -33.6 | -5.6%
30 | CCCCCCCCCCCCCCCC1=NN(c2ccc([N+](=O)[O-])cc2)C(=O)C1 | 14.9 | -3.8 | -25.8% | -8.4 | 1.3 | 0.75%
31 | CCOc1ccc2nc(N=NC(C(C)=O)C(C)=O)sc2c1 | 26.9 | 9.8 | 1.3% | 14.1 | 5.55 | 15.9%
32 | CC(c1ccccc1)n1cnc2c(Cl)ncnc21 (stereo unspecified) | 5 | -16.7 | 5.05% | -0.5 | 6.3 | -17.2%
33 | O=C(CN1C(=O)c2ccccc2C1=O)Oc1ccccc1 | 1.8 | -7.4 | 1.1% | -9.05 | 16.4 | -5.45%
34 | CCCN(CCC)S(=O)(=O)c1ccc(NC(=O)OC(c2ccccc2)(c2ccccc2)c2ccccc2)cc1 | 24.1 | -4.3 | 5.4% | 7.95 | -3.7 | 0.95%
35 | CC(=O)c1sc2c(c1OC(=O)c1cccs1)c(=O)n(-c1ccccc1)c(=S)n2-c1ccccc1 | 22.2 | -4.25 | 10.3% | -15.1 | 23.4 | 3.9%
36 | COc1ccc(-c2nc(N3CCCC3)no2)cc1 | -0.85 | -4.65 | 32.1% | 3.85 | 31.1 | -20.9%
37 | CC(C)Cn1cnc2c(SCc3ccccn3)nc(N)nc21 | -6.45 | -17.4 | -10.2% | -30.6 | -48.5 | -17.4%
38 | Cc1ccc(NC(=O)CCc2nnc3s/c(=C\c4cccc([N+](=O)[O-])c4)c(=O)n23)cc1 | -31.4 | -8.45 | -10.6% | 14 | 10.7 | 3.3%
39 | CCOC(=O)c1nc2ccccc2nc1NCc1ccc(OC)c(OC)c1 | 0.65 | 13.1 | -7.75% | 19.7 | -0.05 | -11.4%
40 | CC(=O)Nc1cccc(N=NN(C)C)c1 | 14.2 | 14.1 | 39% | 20.5 | 34.4 | 29.6%
41 | CCNC(=O)C1CC2C=CC1C2 (stereo unspecified) | -1.25 | 2.1 | 4.2% | 12.6 | 3.05 | 1.5%

Source: PubChem BioAssay (NCI)
